# Assay outcomes as filed in PubChem BioAssay.
# Sampled rows, rich in hits. Any-hit rate of the full collection: about 9%.
# ALDH1A1 inh: blocks purified human ALDH1A1 activity; Purified ALDH1A1, NADH fluorescence, propionaldehyde substrate; 7.3% of 220,000 active; AID 1030; Potency, µM (highest dose often 75.3 µM), for inactives: top-dose activity, negative = inhibition, hits mostly inhibitors; active means well fitted inhibition curve with a large enough effect, not every such curve was filed as active; inconclusive means small, poorly fitted or top-dose-only effect, or another doubt; inactive means no such curve, though single readings can be large or run the other way;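 further: plate controls were no enzyme wells and a reference inhibitor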
# Target sequence (P00352 whole entry, looked up): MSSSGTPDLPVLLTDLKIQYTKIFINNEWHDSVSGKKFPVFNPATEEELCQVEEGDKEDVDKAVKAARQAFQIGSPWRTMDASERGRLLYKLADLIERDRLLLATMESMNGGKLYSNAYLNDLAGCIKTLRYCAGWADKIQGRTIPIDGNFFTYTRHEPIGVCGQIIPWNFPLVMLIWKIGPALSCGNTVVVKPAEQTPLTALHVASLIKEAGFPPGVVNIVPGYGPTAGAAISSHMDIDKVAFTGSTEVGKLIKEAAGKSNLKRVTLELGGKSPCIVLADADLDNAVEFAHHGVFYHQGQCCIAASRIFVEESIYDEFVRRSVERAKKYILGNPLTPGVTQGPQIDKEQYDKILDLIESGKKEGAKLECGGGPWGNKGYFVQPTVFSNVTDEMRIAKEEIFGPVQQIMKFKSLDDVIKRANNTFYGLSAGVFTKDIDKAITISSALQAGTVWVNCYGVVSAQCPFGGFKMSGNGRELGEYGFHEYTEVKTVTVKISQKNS
# HPGD inh: HPGD (human) dehydrogenase inhibition; P15428; purified HPGD, NADH fluorescence kinetic, PGE2 substrate; Potency, µM, inactives show top-dose activity change, negative = inhibition, usual class: inhibitors; 4.3% of 150,000 active; AID 894; active means well fitted inhibition curve with a large enough effect, not every such curve was filed as active; inconclusive means small, poorly fitted or top-dose-only effect, or another doubt; inactive means no such curve, though single readings can be large or run the other way
# Target sequence (P15428 whole entry, looked up): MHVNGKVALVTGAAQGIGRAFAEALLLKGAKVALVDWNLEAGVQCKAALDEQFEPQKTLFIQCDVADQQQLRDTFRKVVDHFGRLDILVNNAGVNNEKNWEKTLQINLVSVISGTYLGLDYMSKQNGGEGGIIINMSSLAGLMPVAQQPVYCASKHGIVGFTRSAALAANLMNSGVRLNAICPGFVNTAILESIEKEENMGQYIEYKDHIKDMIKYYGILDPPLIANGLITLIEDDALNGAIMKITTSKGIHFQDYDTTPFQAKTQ
#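 20 nM HPGD preincubated 15 min at room temperature with compound in 50 mM Tris-HCl pH 8, 0.01% Tween 20. Started with 1 mM NAD+ and 30 uM prostaglandin E2; NADH fluorescence (360/450 nm) read 5 times over 30-s intervals, last minus first.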
# Lamin A splicing: changes lamin A minigene splicing in HeLa cells. HeLa LMNA splicing GFP/RFP minigene ratio, 48 h. Potency, µM (doses to about 46.1 µM), for inactives: top-dose ratio change, negative = inhibition, hits mostly inhibitors. 0.01% of 200,000 active. AID 1487; active means well fitted inhibition curve with a large enough effect in the signal ratio, with a control signal flat, not every such curve was filed as active; inconclusive means small, poorly fitted or top-dose-only effect, or effect the other way, or a change in a side signal; the % refers to the signal ratio
#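 S3 HeLa cells stably expressing lamin A-EGFP splicing minigene plus DsRed2, 600 cells/well, 48 h compound exposure at 37C. Laser-scanning cytometry; analysed as GFP (500-530 nm)/RFP (575-640 nm) total intensity ratio; 0.5% DMSO vehicle.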
# Luc counter: blocks Kinase-Glo luciferase, a counter-screen artifact | Q27757 | Potency, µM (doses to about 38.3 µM), for inactives: at the top dose activity change, negative = inhibition, hits mostly inhibitors | Kinase-Glo luciferase, ATP luminescence, 8 min | 0.28% of 200,000 active; further: nearly all actives have a fitted effect of over 60% in size
#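 Light output from Kinase-Glo luciferase with luciferin and 10 uM ATP in 50 mM imidazole pH 7.2, KCl, MgCl2, Tween 20, BSA; compound pin-delivered, 8-min ambient incubation, then luminescence read.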
# IMPase Li cell: IMPase inhibition in cells with lithium potentiation. CHO-M1 cells, IP1 TR-FRET (IP-One), carbachol + lithium. Potency, µM (highest dose often 59.4 µM), for inactives: top-dose activity, negative = IMPase inhibition, hits mostly inhibitors. 0.35% of 210,000 active. AID 1457;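 further: IP1 builds up when IMPase is blocked and the TR-FRET signal falls; plate controls were basal vehicle for no effect and high inhibitor control for full effect; nearly all actives have a fitted effect of over 50% in size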
#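 Steps: plate 2000 CHO-M1 cells per well and culture 16–30 h; add compound and lithium; incubate 30 min, 37C; add d2-IP1 tracer and Eu cryptate anti-IP1 antibody in lysis buffer; read after 10 min at room temperature.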
# * hit, by the source's call; ? = inconclusive; · = not tested or not shown; [ ] = another dose, or the depositor's remark. Unless noted, the call rests on the fitted dose curve; in most records, active means well fitted curve in the direction sought with a large enough effect; inconclusive means small, poorly fitted or top-dose-only effect, or another doubt; inactive means no such curve, though single readings can be large; an effect the other way counts as inactive or inconclusive. Unless noted, on the % scale 0 is the no-effect control and ±100 the full control effect; potency means the concentration at half of the fitted maximal effect.
SMILES,ALDH1A1 inh,HPGD inh,Lamin A splicing,Luc counter,IMPase Li cell
COc1cc(SC)ccc1C(=O)N1CCCCCC1,6%,3.2µM*,?,0%,11%
Cc1cn(C2CCC(CO)O2)c(=O)[nH]c1=O (stereo not given),15%,-8%,-1%,1%,-6%
CC(=O)N1N=C(c2ccco2)CC1c1ccc(Br)cc1 (stereo not given),-2%,-22%,-12%,2%,6%
COc1ccc(CNC(=O)CSc2nnc(C(F)(F)F)n2C)cc1,?,·,5%[46 µM],-1%,-3%
C/C(=N\NC(=O)c1ccccc1NC(=O)c1ccc(Cl)cc1)c1ccncc1,0%,·,?,1.3µM*,-6%
Cc1ccc(O)c(-n2nc3ccccc3n2)c1,-7%,·,?,-29%,5%
COC(=O)c1cn[nH]c1NC(=S)Nc1ccc(C)cc1Cl,7.9µM*,-27%,15%,9%,3%[38.3 µM]
COCCN(Cc1cc2ccc(C)c(C)c2nc1Cl)C(=O)N1CCOCC1,?,·,·,2%,18%
CCCOc1ccc(N2C(=O)CC(N3CCN(c4nc5ccccc5s4)CC3)C2=O)cc1 (stereo not given),14µM*,-15%,-19%,0%,22%[38.3 µM]
CCc1ccc(N(CC)C(=O)c2ccc3c(Cl)c4c(nc3c2)CCC4)cc1,?,?,?,-1%,14%
COc1ccccc1OCc1ccc(C(=O)N2CCN3CCCC3C2)cc1 (stereo not given),?,20µM*,7%,1%,4%[38.3 µM]
Cc1c(C(=O)NCCc2ccc(Cl)cc2)sc2nc3n(c(=O)c12)CCCC3,·,·,11%[46 µM],·,·
O=C(CSc1nc2ccccc2o1)Nc1ccc(N2CCOCC2)c(Cl)c1,?,-17%,?,-8%,16%[38.3 µM]
C/C(=N\NS(=O)(=O)c1ccc(C)cc1)c1ccc(Br)s1,?,-10%,6%,7%,10%[38.3 µM]
O=C(CSc1nnnn1-c1cccc2ccccc12)Nc1ccc(N2CCOCC2)c(Cl)c1,1.8µM*,-6%,4%,-1%,22%[38.3 µM]
COc1ccccc1-n1cnnc1SCC(=O)Nc1cccnc1Cl,25µM*,·,?,-1%,-9%
CCOc1ccc(C(=O)CCN2CCCCC2)cc1,0.016µM*,?,?,-1%,16%[38.3 µM]
C/C(CC1(O)C(=O)N(Cc2ccccc2)c2ccccc21)=N\O (stereo not given),1.6µM*,-16%,6%,-1%,-13%[38.3 µM]
COc1cccc(NC(=S)/C(=C(\[O-])c2ccc(OC(F)F)cc2)[n+]2ccccc2)c1,20µM*,·,-3%[46 µM],-3%,8%
COCCNC(=O)c1cccc(NS(=O)(=O)c2cccc3cccnc23)c1,?,4%,2%,-4%,9%
COc1cccc(CC2(CO)CCCN(Cc3ccc(C)s3)C2)c1 (stereo not given),4%,·,·,·,11%
CC1(C)CC(N(Cc2cccs2)C(=O)c2ccco2)CCO1 (stereo not given),10µM*,-7%,-1%,-2%,9%[38.3 µM]
O=C1OC(/C(=C\Nc2ccc(F)cc2F)[N+](=O)[O-])c2ccccc21 (stereo not given),?,·,·,0%,-5%
Cc1nn(-c2ccc3ccccc3c2)c(=O)c2ccccc12,20µM*,·,21%[9.22 µM],-9%,10%
CC(=O)c1ccc(NS(=O)(=O)c2cnc(N)nc2)cc1,·,·,2%[46 µM],·,·
SMILES,ALDH1A1 inh,HPGD inh,Lamin A splicing,Luc counter,IMPase Li cell
CN(C)c1ccc(/C=C2\CCC/C(=C\c3ccccc3)C2=O)cc1,13µM*,-11%,?,-2%,2%
CCOC(=O)c1ccc(Cl)c(NC(=O)c2ccc(-c3ccccc3)cc2)c1,13%,-8%,20%,-2%,-11%[38.3 µM]
CCN1C(=O)C(CC(=O)Nc2ccc(OC)cc2)N(CCc2ccc(OC)cc2)C1=S (stereo not given),2.2µM*,·,-18%[9.22 µM],-1%,4%
CCOc1ccc(NC(=S)N2CCCN(Cc3cc(C)ccc3C)C2)cc1,1%,·,?,-5%,19%
Oc1cccc(/C=N/c2c(-c3ccco3)nc3ccccn23)c1,?,?,?,?,13µM*
COc1ccc(NC(=O)Cc2cccs2)c(OC)c1,6%,-23%,13%,0%,6%[38.3 µM]
COc1cccc(-c2cc(NCc3ccccc3)ncn2)c1,-13%,·,-9%,·,-10%
CNc1ccc(O)cc1,2.2µM*,13µM*,·,·,49%
CCOC(=O)CSc1nc2c(sc(=S)n2-c2ccccc2)c(=O)[nH]1,9%,20µM*,5%,5%,-5%
CN(C)Cc1nc2ccccc2c(=O)n1Cc1nc(-c2cc3ccccc3o2)cs1,-3%,-11%,?,-4%,0%[38.3 µM]
CCOCC(=O)Nc1ccc(S(=O)(=O)NCCc2ccccc2)cc1,10µM*,-5%,?,0%,-7%[38.3 µM]
O=C(O)CN1C(=O)/C(=C/c2ccc(SCc3ccccc3)o2)SC1=S,3.5µM*,·,?,-3%,16%
COc1ccc(C)cc1N(CC(=O)Nc1cccnc1)S(=O)(=O)c1ccc(C)cc1,-2%,·,1%[46 µM],1%,4%
COc1ccc(CCNC(=O)CSc2nnc(Cc3cccn3C)n2C)cc1OC,4%,·,·,-2%,-5%
Cc1ccc(NCc2nnc(SCC(=O)N3CCc4ccccc43)n2C)cc1,8.9µM*,0%,14%,0%,5%[38.3 µM]
CCOC(=O)c1c(-c2ccc(OC)cc2)csc1/N=C/C1C(=O)CCCC1=O,5µM*,·,14%[46 µM],-2%,7%
O=C1C2C(C(=O)N1Cc1ccco1)C1C=CC2C12CC2 (stereo not given),13µM*,-7%,6%,-1%,4%[38.3 µM]
Cc1cc(N)n(-c2ncnc3scc(-c4ccc(Cl)cc4)c23)n1,?,-8%,-17%,-1%,5%
Cc1ccc(-n2c(N)c(C(=O)NCc3ccco3)sc2=S)cc1,?,?,-7%,-7%,-5%[38.3 µM]
NC(=S)NCCCC(N)C(=O)O (stereo not given),2.5µM*,-25%,7%,-2%,17%
O=c1c2c(-c3cccs3)csc2ncn1-c1ccccc1,?,-11%,-7%,1%,2%
CCN(CC)S(=O)(=O)c1ccc(NS(=O)(=O)c2ccc(O)c([N+](=O)[O-])c2)cc1,5µM*,35µM*,-8%,2%,5%
CCOc1ccc(-c2nn(CC(=O)NC3CCCC3)c3c2cnc2ccc(F)cc23)cc1,·,·,-4%[46 µM],·,·
Cc1cccc2cc(CN(Cc3ccc(F)cc3)C(=O)N(C)C)c3nnnn3c12,-15%,-3%,?,-3%,14%[38.3 µM]
CC(NC(=O)C(=O)NCC1CCCO1)c1ccccc1 (stereo not given),6%,·,2%[46 µM],3%,-1%
CCN(CC)CCNc1nc(-c2cccs2)c(CC(=O)O)s1,20µM*,·,1%[9.22 µM],0%,7%
CCOC(=O)C1(CC2CCCCO2)CCN(S(=O)(=O)c2cc(C)cs2)CC1 (stereo not given),10µM*,·,·,-6%,0%
Cc1ccccc1C(=O)Nc1cccc(C(=O)OCc2cc(=O)n3ccsc3n2)c1,·,·,1%[46 µM],·,·
